Measured values reported in the supplement of paper PMC9446081.
The campaign covered roughly 39,000 compounds. About 220 (0.56%) showed activity. The entries come from a sample that favours actives as a whole. Values without a mark were called inactive.

tested on: Escherichia coli K-12 BW25113; test: relative growth (OD600 normalised to plate interquartile mean) (fraction); higher = less growth inhibition, active = 0.2 or less; settings: 50 µM; LB; incubation time: overnight (16-24 h)
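Further: Wild-type cells incubated without shaking, value is the mean of two biological replicates.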

| Compound | relative growth |
| --- | --- |
| CCn1cc(C(=O)O)c(=O)c2cnc(N3CCNCC3)nc21 | 0.05 (active) |
| Cc1noc(C)c1NC(=O)Nc1ccc2c(c1)CC(=O)N([C@H](C)CO)C[C@@H](C)[C@H](CN(C)CC1CC1)O2 | 1.02 |
| C=CC1=C(C(=O)O)N2C(=O)[C@@H](NC(=O)/C(=N\O)c3csc(N)n3)[C@H]2SC1 | 0.0321 (active) |
| CC(C)NC(=O)Nc1ccc2c(c1)C(=O)N([C@H](C)CO)C[C@H](C)[C@@H](CN(C)C(=O)C1CCCCC1)OCCCC[C@@H](C)O2 | 0.984 |
| Cc1nc(CN)c(C)o1 | 0.995 |
| C=CC1=C(C(=O)O)N2C(=O)C(NC(=O)C(=NOCC(=O)O)c3csc(N)n3)C2SC1 (configuration not stated) | 1.01 |
| CC1=C(C(=O)O)N2C(=O)[C@@H](NC(=O)[C@H](N)c3ccccc3)[C@H]2SC1 | 1.03 |
| CN(C)c1ccc(O)c2c1CC1CC3C(N(C)C)C(O)=C(C(N)=O)C(=O)C3(O)C(O)=C1C2=O.Cl (configuration not stated) | 0.0626 (active) |
| COc1ccc(S(=O)(=O)Nc2ccc3c(c2)C(=O)N([C@H](C)CO)C[C@@H](C)[C@@H](CN(C)C(=O)Nc2c(C)noc2C)O3)cc1 | 1 |
| CON=C(C(=O)N[C@@H]1C(=O)N2C(C(=O)OCOC(=O)C(C)(C)C)=C(C=Cc3scnc3C)CS[C@H]12)c1csc(N)n1 | 0.0386 (active) |
| COc1ccc(NC(=O)N(C)C[C@@H]2Oc3c(NC(=O)CCCCCC(=O)Nc4ccccc4N)cccc3C(=O)N([C@H](C)CO)C[C@H]2C)cc1 | 1.01 |
| C/C=C/C1=C(C(=O)O)N2C(=O)[C@@H](NC(=O)[C@H](N)c3ccc(O)cc3)[C@H]2SC1 | 0.876 |
| C[C@@H]1CN([C@H](C)CO)C(=O)c2cccc(NS(C)(=O)=O)c2O[C@@H]1CN(C)C(=O)NC1CCCCC1 | 0.99 |
| CC(O)C1C(=O)N2C(C(=O)[O-])=C(SC3Cn4cnc[n+]4C3)C(C)C12 (configuration not stated) | 0.307 |
| C[C@@H]1CN([C@H](C)CO)C(=O)c2cccc(NS(C)(=O)=O)c2O[C@H]1CN(C)C(=O)NC1CCCCC1 | 1.01 |
| CS(=O)(=O)Nc1cccc(C2=NN(c3nc(-c4ccccc4)c4cc(Cl)ccc4n3)[C@H](c3ccco3)C2)c1 | 1 |
| CCn1cc(C(=O)O)c(=O)c2cc(F)c(N3CCN(C)CC3)cc21.CS(=O)(=O)O | 0.0455 (active) |
| C[C@H](CO)N1C[C@H](C)[C@H](CN(C)C(=O)Nc2ccccc2)Oc2c(NC(=O)CCCCCC(=O)Nc3ccccc3N)cccc2C1=O | 0.992 |
| CC(C)CC#Cc1ccc2c(c1)O[C@H](CN(C)C(=O)NC1CCCC1)[C@H](C)CN([C@@H](C)CO)S2(=O)=O | 0.997 |
| O=C(O)[C@H]1O[C@@H](Oc2c(-c3ccc(O)cc3)oc3cc(O)cc(O)c3c2=O)[C@H](O)[C@@H](O)[C@@H]1O | 1.01 |
| C[C@H]1CN([C@@H](C)CO)C(=O)c2c(c3ccccc3n2C)-c2ccccc2CO[C@@H]1CN(C)S(=O)(=O)c1ccc(C(F)(F)F)cc1 | 1 |

| Compound | relative growth |
| --- | --- |
| CCOC(=O)Cn1cc(F)c(=O)[nH]c1=O | 1.06 |
| CN1C(=O)c2cc(NC(=O)c3cccs3)ccc2OC[C@@H]2O[C@H](CC(=O)NCCN3CCCCC3)CC[C@H]21 | 1.02 |
| Nc1ccccc1OCc1ccccc1 | 0.955 |
| C[C@H](CO)N1C[C@H](C)[C@@H](CN(C)C(=O)NC2CCCCC2)Oc2ccc(NC(=O)Nc3cccc4ccccc34)cc2C1=O | 1.04 |
| CCOC(=O)[C@@H](C)n1ncn2cccc2c1=O | 1.01 |
| O=C(C[C@H]1CC[C@H]2[C@@H](COC[C@@H](O)CN2S(=O)(=O)c2ccccc2)O1)N1CCOCC1 | 0.964 |
| NC(C(=O)NC1C(=O)N2C(C(=O)O)=C(Cl)CSC12)c1ccccc1 (configuration not stated) | 0.0491 (active) |
| NC[C@H]1CC[C@H](C(=O)N2CCC(c3ccncc3)CC2)CC1 | 1.03 |
| COc1ccc(CNC(=O)C[C@@H]2CC[C@H]3[C@@H](COc4ccc(NC(=O)C5CC5)cc4C(=O)N3C)O2)cc1 | 1.03 |
| COc1ccc(CN(C)C[C@H]2OCCCC[C@H](C)Oc3ccc(NC(=O)Nc4ccc(OC)cc4)cc3C(=O)N([C@@H](C)CO)C[C@H]2C)cc1 | 0.901 |
| Cc1cc(O)c(C(=O)NC(C(=O)NC2C(=O)N3C(C(=O)O)=C(CSc4nnnn4C)CSC23)c2ccc(O)cc2)cn1 (configuration not stated) | 0.0416 (active) |
| CCn1nc(C(=O)O)c(=O)c2cc3c(cc21)OCO3 | 0.0537 (active) |
| CC1COc2c(C3(N)CC3)c(F)cc3c(=O)c(C(=O)O)cn1c23.CS(=O)(=O)O (configuration not stated) | 0.0476 (active) |
| Nc1nc(=O)c2ncn(COCCO)c2[nH]1 | 1 |
| Cc1cccc(NC(=O)Nc2ccc3c(c2)C(=O)N(C)[C@@H]2CC[C@@H](CC(=O)NCc4ccccc4Cl)O[C@@H]2CO3)c1 | 0.998 |
| CC(C)NC(=O)Nc1ccc2c(c1)C(=O)N([C@H](C)CO)C[C@H](C)[C@H](CN(C)CC1CCCCC1)OCCCC[C@@H](C)O2 | 0.955 |
| O=C1NCCN1c1ncc([N+](=O)[O-])s1 | 0.0407 (active) |
| Cc1noc(C)c1NC(=O)N(C)C[C@H]1Oc2c(NC(=O)C3CC3)cccc2C(=O)N([C@H](C)CO)C[C@@H]1C | 1 |
| C[C@@H]1CN([C@H](C)CO)C(=O)Cc2cc(NC(=O)CCCCCC(=O)Nc3ccccc3N)ccc2O[C@H]1CN(C)C(=O)Nc1cccc2ccccc12 | 0.963 |
| C[C@@H]1CN([C@H](C)CO)C(=O)c2cccc(NC(=O)C3CCOCC3)c2O[C@H]1CN(C)Cc1ccc(-c2ccccc2)cc1 | 1 |
| COc1ccc(S(=O)(=O)N(C)C[C@H]2OCCCC[C@@H](C)Oc3ccc(NC(=O)Nc4ccc(F)cc4)cc3C(=O)N([C@H](C)CO)C[C@@H]2C)cc1 | 1.07 |
